PubChem BioAssay (EPA / NIEHS)
Records with an inconclusive call do not appear. Calls of active or inactive are those of the source. The calls were made as follows, unless noted: active = hit-call score of the fitted dose curve at least 0.9, where 1 is the maximum; inconclusive = response in the unintended direction; inactive = score below 0.9.

Assay: CCTE_Mundy_HCI_hNP1_Pro_ResponderAvgInten: CCTE's Proliferation Assay in human neuroprogenitor cells, Mundy Lab (AID 2284224);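 also: human neural progenitor cells hNP1 derived from WA09 embryonic stem cells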
Method in brief: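 Human neuroprogenitors (hNP1, WA09 lineage) receive test chemical after 40 to 44 hours of attachment. A four-hour BrdU pulse begins twenty hours later, followed by fixation and high content imaging; signal is referenced to DMSO controls.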

| SMILES | AC50 | outcome |
| --- | --- | --- |
| BrC1CC(Br)CC(Br)CC(Br)CC(Br)CC(Br)C1 (stereo unspecified) | 7.21 µM (active) |  |
| CC(CNC(=S)[S-])NC(=S)[S-].[Zn+2] (stereo unspecified) |  | inactive |
| CC(=O)N[C@@H](CC(=O)O)C(=O)O |  | inactive |
| CC(C)c1nn(C(=O)NC(C)(C)C)c(=O)n1N |  | inactive |
| CCCCCC(C)(CC)C(=O)NC (stereo unspecified) |  | inactive |
| C[C@@H]1CCO[C@H]2Cn3cc(C(=O)NCc4ccc(F)cc4F)c(=O)c(O)c3C(=O)N12 | 15.6 µM (active) |  |
| CCCCCC=C(C)C(CC)CCO (stereo unspecified) |  | inactive |
| CC(C)O |  | inactive |

Assay: UKN4_HCS_LUHMES_cell_viability: Viability Assessment in the University of Konstanz (UKN) Leist Lab Neurite Outgrowth Assay in human LUHMES cells (UKN4) (AID 2284232; active = hit-call score of the fitted dose curve at least 0.9, where 1 is the maximum; inactive = score below 0.9)
Method in brief: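 Fluorescence intensity from high-content imaging of Hoechst H-33342/calcein-AM-stained cells served as the viability read-out. Human LUHMES precursors were differentiated 2 days, replated and treated 24 h; curves were fitted bidirectionally against DMSO.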

| SMILES | outcome |
| --- | --- |
| Brc1cc(Br)c(Oc2cc(Br)c(Br)cc2Br)cc1Br | inactive |
| Cc1ccccc1 | inactive |
| O.O=S(=O)([O-])[O-].[Mn+2] | inactive |
| CC(=O)OC/N=[N+](\C)[O-] | inactive |

Assay: UKN2_HCS_IMR90_cell_viability: Viability Assessment in the University of Konstanz (UKN) Leist Lab Neural Crest Cell Migration Assay in human induced IMR90 Pluripotent Stem Cells (UKN2) (AID 2284233; active = hit-call score of the fitted dose curve at least 0.9, where 1 is the maximum; inactive = score below 0.9;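 also: viability of neural crest cells differentiated from IMR90 iPSC measured by calcein-AM fluorescence imaging; cells exposed to compound for 24 h after a 24 h migration phase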)
Method in brief: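 iPSC-derived (IMR90) neural crest cells seeded around silicone stoppers on PLO/laminin/fibronectin; after 24 h migration in N2-S with EGF/FGF, chemical added for 24 h. Calcein-AM/Hoechst stained 30 min, high-content imaged; bidirectional fit versus DMSO.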

| SMILES | outcome | AC50 |
| --- | --- | --- |
| BrC1CC(Br)CC(Br)CC(Br)CC(Br)CC(Br)C1 (stereo unspecified) | inactive |  |
| CC(CNC(=S)[S-])NC(=S)[S-].[Zn+2] (stereo unspecified) | inactive |  |
| CC(=O)N[C@@H](CC(=O)O)C(=O)O | inactive |  |
| CC(C)c1nn(C(=O)NC(C)(C)C)c(=O)n1N | inactive |  |
| Cc1[nH]n(C)c(=O)c1C(=O)c1ccc(C(F)(F)F)cc1S(C)(=O)=O | inactive |  |
| Brc1cc(Br)c(Oc2cc(Br)c(Br)cc2Br)cc1Br | inactive |  |
| CCCCCC(C)(CC)C(=O)NC (stereo unspecified) | inactive |  |
| C[C@@H]1CCO[C@H]2Cn3cc(C(=O)NCc4ccc(F)cc4F)c(=O)c(O)c3C(=O)N12 | inactive |  |
| Cc1ccccc1 | inactive |  |
| CCCCCC=C(C)C(CC)CCO (stereo unspecified) | inactive |  |
| O.O=S(=O)([O-])[O-].[Mn+2] |  | 50 µM (active) |
| CCc1ccccc1 | inactive |  |
| C[C@@H]1CC[C@@H](C(C)(C)O)[C@H](O)C1 | inactive |  |
| CC(C)O | inactive |  |
| CC(=O)OC/N=[N+](\C)[O-] | inactive |  |

Assay: CCTE_Mundy_HCI_Cortical_NOG_NeuronCount: CCTE's Neurite Outgrowth Assay in rat cortical cells for Neuron Count, Mundy Lab (AID 2284236);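 also: neurons counted by imaging betaIII-tubulin and Hoechst stained cortical cells; cells exposed to compound for about 48 hours before fixation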
Method in brief: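 Read-out: neuron number by high-content imaging of betaIII-tubulin (Alexa Fluor-488) and Hoechst-labelled rat primary cortical cells.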

| SMILES | AC50 | outcome |
| --- | --- | --- |
| BrC1CC(Br)CC(Br)CC(Br)CC(Br)CC(Br)C1 (stereo unspecified) | 9.27 µM (active) |  |
| CC(CNC(=S)[S-])NC(=S)[S-].[Zn+2] (stereo unspecified) | 19.2 µM (active) |  |
| CC(=O)N[C@@H](CC(=O)O)C(=O)O |  | inactive |
| CC(C)c1nn(C(=O)NC(C)(C)C)c(=O)n1N |  | inactive |
| Cc1[nH]n(C)c(=O)c1C(=O)c1ccc(C(F)(F)F)cc1S(C)(=O)=O |  | inactive |
| CCN(CC)CCCC(C)Nc1nc(C)cc(Nc2ccc3nc(C)cc(N)c3c2)n1 (stereo unspecified) |  | inactive |
| CCCCCC(C)(CC)C(=O)NC (stereo unspecified) |  | inactive |
| C[C@@H]1CCO[C@H]2Cn3cc(C(=O)NCc4ccc(F)cc4F)c(=O)c(O)c3C(=O)N12 |  | inactive |
| CN(C)CCCn1cc(C2=C(c3c[nH]c4ccccc34)C(=O)NC2=O)c2ccccc21 |  | inactive |
| CCCCCC=C(C)C(CC)CCO (stereo unspecified) |  | inactive |
| CCc1ccccc1 |  | inactive |
| [Li+] |  | inactive |
| C[C@@H]1CC[C@@H](C(C)(C)O)[C@H](O)C1 |  | inactive |
| CC(C)O |  | inactive |
